About 3,300 (1.1%) of roughly 290,000 compounds were called active. No stated cut-off is given here; in the data, active means binding response below about 67% or above about 130%; inconclusive means no clear call, values can overlap the other calls; inactive means in between. The entries come from a sample that favours actives as a whole.
Target: Mitogen-activated protein kinase kinase kinase 2 (Homo sapiens) (UniProt Q9Y2U5)
Assay: wildtype MEKK2 PB1-MEK5 interaction, increase or decrease – biochemical, multiplex bead flow cytometry, Alexa488-MEK5, primary screen (AID 1531)
Conditions: Alexa488-MEK5 binding to MEKK2 WT, at 10 µM, actives lie on both sides

Binding response (% of control), active:
c1ccc(CN2CCC(N=C3NN=C(c4ccc5c(c4)OCCO5)CS3)CC2)cc1 154%
CCOC(=O)c1c(NC(=O)c2ccc(S(=O)(=O)N(C)CC3CCCO3)cc2)sc2c1CC(C)(C)NC2(C)C (configuration not stated) 134%
NC(N)=Nc1nc(-c2ccccc2)c2cc(Cl)ccc2n1 150%
COc1cccc2sc(N(CCCN(C)C)C(=O)C(c3ccccc3)c3ccccc3)nc12 178%
Fc1ccc(-c2ccc(CNCc3ccccn3)o2)cc1Cl 140%
Cc1ccc(C2CC(c3cccc(NS(C)(=O)=O)c3)=NN2S(C)(=O)=O)cc1 (configuration not stated) 20%
CC1CN(C(=O)CCC(=O)NCCCN2CCC(Cc3ccccc3)CC2)c2cc(Cl)ccc2O1 (configuration not stated) 163%
CC(=O)Nc1cccc(OCC(=O)/C=C2\N(C)c3ccccc3C2(C)C)c1 63% [inhibitor]
O=C(OCc1cc(Cl)ccc1OC(F)F)c1cccnc1 281%
O=C(Nc1ccc2ccccc2c1)Nc1ccc2snnc2c1 158%

Binding response (% of control), inactive:
Cc1ccc(S(=O)(=O)N(C)C)cc1NC(=O)/C=C/c1cccs1 107%
COc1ccc(S(=O)(=O)N2CCC(C(=O)NCCC(=O)NCc3cccc(OC)c3)CC2)cc1 104%
CCn1c(CC(=O)Nc2ccccc2)nnc1SCC(=O)N1CCOCC1 96%
COc1ccc(NC(=O)CS(=O)(=O)c2ccccc2)cc1 109%
Cc1ccc(OCc2nc3ccccc3n2C)cc1 103%
Cc1ccccc1C(OCC(O)CN1CCCCC1CCO)c1ccccc1 (configuration not stated) 121%
CC1(OC(=O)C2CCCC2)C(=O)C=C2C=C(c3ccc(C#N)cc3)OC=C2C1=O (configuration not stated) 90%
Cc1[nH]c2ccccc2c1/C=N\NC(=O)Cn1nnc(-c2ccccc2)n1 107%
O=C(c1ccc(F)cc1)n1c(=S)nc2ccccn21 80%
CCCCOc1ccc(C(=O)NN2CCN(C)CC2)cc1 99%
CCN(CC)CCN1C(=O)C2C(C(=O)Nc3ccc(Br)cc3)C3C=CC2(O3)C1C(=O)NC1CCCCC1 (configuration not stated) 106%
O=S(=O)(NCC1CC1)c1ccc(F)c(Cl)c1 97%
COc1cc2c(cc1OC)C(c1ccncc1)CC(=O)N2 (configuration not stated) 117%
CCOC(=O)CCc1c(C)c(C#N)c2[nH]c3ccccc3n2c1=O 106%
Cc1[nH]c2ccccc2c1/C=N/NC(=O)CNC(=O)c1ccc2c(c1)OCO2 100%
Cc1cccc(NC(=O)c2cccc(C(F)(F)F)c2)c1 91%
Nc1nc(Nc2ccccc2)nc(NCCO)c1[N+](=O)[O-] 98%
CCOC(=O)c1ccc(Nc2cc3ccccc3c(=O)[nH]2)cc1 99%
CCC(C)Sc1nc2c(c(=O)[nH]c(=O)n2C)n1CC(O)COc1cccc2ccccc12 (configuration not stated) 107%
CN(C)CCCn1c(SCc2ccc(Cl)cc2)nnc1-c1ccncc1 109%
CC(C)(C)c1ccccc1NC(=O)CN1C(=O)NC2(CCCC2)C1=O 100%
Cc1ccc(N(CC(=O)NC2CCCCC2)C(=O)CCCC(=O)Nc2ccccn2)c(C)c1 105%
COc1ccc(NC2CCCN(C(=O)c3ccncc3)C2)cc1 (configuration not stated) 97%
O=C(Nc1ccccc1)c1ccc2c(c1)OCCCO2 105%
OC(COc1ccc(F)cc1Cl)CN1CCc2ccccc2C1 (configuration not stated) 105%
Cc1cccc(C)c1OCC(O)CN1CCCCC1 (configuration not stated) 94%
Cc1ccc(C(CNC(=O)Nc2cccc(C)c2)N2CCN(C)CC2)cc1 (configuration not stated) 104%
Cc1cccc(C)c1NC(=O)COC(=O)c1ccccc1O 97%
O=C(OCC(=O)N1CCN(C(=O)c2ccco2)CC1)c1cccc(O)c1 106%
Cc1ccc(NC(=S)N(CCCN2CCC(C)CC2)Cc2ccco2)cc1 107%
O=C(NCc1ccccc1)C1=C[C@@H](c2ccccc2)C[C@@H](OCCCCO)O1 101%
CCOc1ccccc1NC(=O)NC1CCCCCCC1 98%
O=C(CC1NCCNC1=O)Nc1cc(Cl)cc(Cl)c1 (configuration not stated) 108%
COC(=O)c1ccc2c(C(C)(C)O)c(C(C)(C)O)[nH]c2c1 88%
Cn1ccnc1-c1nnn(-c2ccc(F)cc2)n1 97%
CCOc1cc(/C=C/c2nc3ccccc3c(=O)[nH]2)cc(Br)c1OC 98%
O=C(CSc1nc2nccnc2c(=O)n1Cc1cccs1)Nc1ccccc1F 90%
Cc1ccc(NC(=S)NCCc2ccc(Cl)cc2)c(C)c1 111%
O=C(NCc1ccncc1)NC12CC3CC(CC(C3)C1)C2 87%
Cc1onc(-c2ccccc2Cl)c1C(=O)NCCn1ccc2ccccc21 98%
Cc1ccc(CN(N=Nc2nonc2N)c2nonc2N)c(C)c1 92%
O=C(NCc1ccccn1)c1cc(Br)ccc1Cl 106%
O=C1Nc2cc(C(=O)N3CCN(c4ccc(F)cc4)CC3)ccc2NC1CSCc1cccc(F)c1 (configuration not stated) 87%
O=C(NCCNc1ccccc1[N+](=O)[O-])c1ccccc1F 105%
Cc1noc(C)c1C(=O)OCC(=O)/C=C1\N(C)c2ccccc2C1(C)C 96%
O=C(CSc1nc(Nc2ccccc2)nc(N2CCOCC2)n1)Nc1cc(Cl)ccc1O 99%
Cc1ccccc1N(C(=O)CNC(=O)c1cccs1)C(C(=O)NC1CCCC1)c1ccncc1 (configuration not stated) 98%
